Data reported in ChEMBL document CHEMBL3988442, “University of Dundee, Small-Polar-MMV Screening Library” (2021).
Out of some 48,000 compounds screened, about 13,000 (27%) showed an effect of 50% or more. Some of the results follow.

system: Wolbachia pipientis; experiment: Anti-Wolbachia Cell-Based Screen; type: functional; design: scale not given: in the data most compounds retested in dose-response had high values; details: 5 µM

Row | Structure (SMILES) | Percent Effect
1 | CCN(C(=O)CN1CCC(c2cc3ccccc3[nH]2)CC1)C1CC1 | -6.072%
2 | COc1ccc(-c2ccnc3c2C(=O)CCC3)cc1 | -3.402%
3 | COCC(=O)N1CCC(=O)N(C2CCCC2)Cc2cc(F)ccc21 | 102.4%
4 | CN(C)C(C(=O)N1CC(Oc2ccccc2F)C1)c1ccc(F)cc1 (configuration not stated) | 10.57%
5 | O=C(CSc1nc2c(cnn2CCO)c(=O)[nH]1)N1CCCCCC1 | -26.62%
6 | O=C(CCc1ccsc1)N1CCCCC1Cn1cccn1 (configuration not stated) | 114.6%
7 | Cc1cccc(CN2CCCC3(CCN(CC(=O)N(C)C)C3=O)C2)n1.O=C(O)C(F)(F)F (configuration not stated) | -13.27%
8 | O=C(Cc1csc(-c2ccccc2Cl)n1)NCc1cccc(C(=O)O)c1 | 96.86%
9 | Cc1nn(C)c(C)c1C1COCCN1C(=O)c1ccccc1 (configuration not stated) | -4.407%
10 | CC(=O)N1CCCCC1c1cc(C(=O)N2CCOCC2)[nH]n1 (configuration not stated) | -8.904%
11 | Cc1cccnc1CN1CCN(C(=O)CCn2ccccc2=O)CC1 | -35.18%
12 | Cc1ccc(CN(Cc2ccccn2)C(=O)CCC2CCCN(C)C2)s1 (configuration not stated) | -9.083%
13 | CC1CCCN(CCNC(=O)c2ccn(-c3cccc(F)c3)n2)C1 (configuration not stated) | 71.46%
14 | Cn1nnnc1SCC1COc2ccccc2O1 (configuration not stated) | 100.3%
15 | CC(C)CN1C(=O)CC[C@H]2CN(Cc3ncc[nH]3)CC[C@H]21 | -0.2124%
16 | CN(Cc1ncc[nH]1)S(=O)(=O)c1cccc(C(=O)N2CCOCC2)c1 | -7.295%
17 | COCCN(Cc1coc(-c2cccc(Cl)c2)n1)C1CC1 | 9.963%
18 | CC/N=c1\nc(NCC)nc2n1C(O)(Nc1cc(Cl)ccc1Cl)CS2 (configuration not stated) | 112.8%
19 | Cc1cccc2[nH]c(C3CCN(C(=O)c4cnc[nH]c4=O)CC3)nc12 | -11.79%

Row | Structure (SMILES) | Percent Effect
20 | Cn1ncc2c1C(COCC1CC1)CN(Cc1nccs1)C2 (configuration not stated) | -9.049%
21 | C[C@@H]1CN(S(=O)(=O)c2ccc(F)cc2F)C[C@]1(C)O | 4.198%
22 | CC(=O)Nc1nc(C(=O)N2CCCC2Cn2cccn2)cs1 (configuration not stated) | 136.5%
23 | CN(C)c1ncc(I)c(C2CCCCN2S(C)(=O)=O)n1 (configuration not stated) | 26.22%
24 | Cc1ccc2nc(C3CCCN3Cc3nnc(C)s3)[nH]c2c1 (configuration not stated) | -155.9%
25 | Cc1cnc(N2CCOC3(CCCN(C(=O)C(C)C)C3)C2)nc1 (configuration not stated) | -6.845%
26 | CC(=O)N1CCC2(CCN(CC3CCOC3)C2)CC1 (configuration not stated) | 104%
27 | Cc1nn(C)c(C)c1CCC(=O)N1CC(c2cccnc2)C1 | 23.02%
28 | Cc1noc(C)c1CS(=O)(=O)CC(=O)NCCc1cccs1 | 0.1957%
29 | CN(CC(=O)N1CCc2[nH]c3ccccc3c2C1)CC1OCCO1 | 105.4%
30 | CCOC[C@]12COC[C@H]1CN(Cc1ccc(F)c(F)c1)C2.O=C(O)C(F)(F)F | 108.4%
31 | CN(C)C(=O)CC1CC2(CCN(C(=O)N(C)C)CC2)Oc2ccccc21 (configuration not stated) | -10.67%
32 | CC(C)c1nc2c(n1C)CCN(Cc1nc(-c3cccs3)no1)C2 | -3.537%
33 | O=C(c1ccc(O)nc1)N1CCC(Nc2cccnn2)CC1 | 95.42%
34 | CSc1ncccc1C(=O)N(C)C(C)Cc1ccccn1 (configuration not stated) | 1.339%
35 | Cc1ccc(NC(=O)NC(C)(C)c2noc(C)n2)cc1 | -4.171%
36 | CCS(=O)(=O)N1Cc2c(Cn3ccnc3)nn(C)c2C1 | -18.78%
37 | CCn1ccc(NC(=O)CCc2c(C)nn(C)c2C)n1 | 89.06%
38 | Cc1ccn(CCNc2ncnc3c2CCN(S(C)(=O)=O)CC3)n1 | 5.573%

Row | Structure (SMILES) | Percent Effect
39 | Cc1ncsc1C(=O)NC1CCN(CC(=O)N(C)c2ccccc2)CC1 | -1.351%
40 | CCCc1nnc(N[C@H](C)c2ccc(OC)cc2)o1 | -12.73%
41 | Cc1nsc(NCc2ccc(S(=O)(=O)N(C)C(C)C)cc2)n1 | 22.68%
42 | C1CCC(CSc2nnnn2C2CC2)OC1 (configuration not stated) | -5.592%
43 | COCCOC(=O)N1CC2=CC(C)(C)COc3ccc(OC)c(c32)C1 | 110%
44 | N#Cc1cccnc1N[C@@H]1c2ccccc2C[C@@H]1O | 4.876%
45 | c1ccc2c(c1)CCN(c1ncnc3sc4c(c13)CCNC4)C2 | -22.34%
46 | COC(=O)c1ccc(CNC(C)c2ccc(S(C)(=O)=O)cc2)cc1 (configuration not stated) | -2.189%
47 | CCOCCCNC(=O)Cc1cccc(F)c1 | 2.614%
48 | CC(=O)N1CCCN(C(=O)NCc2cc[nH]n2)CC1 | -2.345%
49 | CCc1cnc(N2C[C@@H]3[C@@H](C(=O)NC(C)C)CCS(=O)(=O)[C@@H]3C2)nc1 | -2.445%
50 | NC(=O)N1CCCC(C(=O)Nc2cccc(Cl)c2)C1 (configuration not stated) | 3.636%
51 | COc1ccc(F)cc1CN1CCN(Cc2nccn2C)C(C)C1 (configuration not stated) | -0.7274%
52 | CC(C)Oc1cccc(CNC(=O)NC2(CO)CCCC2)c1 | 12.23%
53 | CN1CCN(C2CCN(CC(=O)NCC(F)(F)F)CC2)C1=O | -4.835%
54 | Clc1ccc(CN2CCN(Cn3nccc3-c3cccnc3)CC2)s1 | 6.087%
55 | Cc1cccc2c1CCN(c1cc(N3CCCC3CO)ncn1)C2 (configuration not stated) | 1.096%
56 | NC(=O)c1cc(C2CCCN(C(=O)CCc3cccs3)C2)n[nH]1 (configuration not stated) | 95.12%
57 | OCC1CCCN1c1cc(NCc2cccs2)ncn1 (configuration not stated) | 94.03%
